Shown are actives, neighbours in structure and some others; about 4.8% of the full set was active somewhere.
TGFb SMAD3 inh = TGF-b pathway inhibition. HepG2 CAGA-GFP TGF-b/SMAD3 reporter, GFP fluorescence, 18 h; TGF-beta stimulated, 500 pg/mL final. hit rate 1.2% among 410,000. Potency, µM (highest dose often 46.1 µM), without a hit: at the top dose activity, negative = inhibition, actives largely listed as inhibitors. AID 588855; note: potency is the fitted concentration of half-maximal effect; % is set by controls: 0 for no effect and ±100 for the full control effect; nearly all actives have a fitted effect of over 65% in size
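Using HEPG2 CAGA-GFP reporter cells at 1000 cells/well, we pinned test compounds, stimulated with recombinant TGF-beta (500 pg/mL final) and measured total well GFP after 18 h.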
ATXN2 expr inh = ATXN2 expression inhibition; hit rate 0.72% among 360,000; HEK-293 ATXN2-luciferase reporter, luminescence, 24 h; Potency, µM (doses to about 57 µM), without a hit: at the highest dose activity change, negative = inhibition, usual class: inhibitors; note: potency is the fitted concentration of half-maximal effect; % is set by controls: 0 for no effect and ±100 for the full control effect; nearly all actives have a fitted effect of over 55% in size
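qHTS (up to 57 uM final) was run with 24 h compound exposure of reporter cells at 37 °C. Each well was multiplexed: SteadyGlo luminescence measured ATXN2-luciferase expression after a fluorogenic Gly-Phe-AFC viability readout (25 uM final).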
HepG2 viability = counter-screen for TGF-b inhibitors: cytotoxicity in HepG2 cells. HepG2 CAGA-GFP viability, ATP luminescence, 18 h. Potency, µM (series often up to 46.1 µM), for inactives: top-dose activity change, negative = cytotoxicity, hits mostly cytotoxic. hit rate 0.76% among 410,000; note: potency is the fitted concentration of half-maximal effect
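CellTiter-Glo luminescence gave cytotoxicity after 18 hours at 37 degrees C. The cells were HepG2 CAGA-GFP in 1% FBS DMEM, stimulated with 500 pg/mL TGF-beta after compound addition. %Activity was normalised to no-cell wells (complete cell-killing) and DMSO (no toxicity), and curves were fitted and classified.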
DRD3 antagonist = antagonists of human D3 dopamine receptor | P35462 | D3R cells, DiscoveRx beta-arrestin luminescence, antagonist mode; stronger effect = lower value | max response, negative = inhibition, % | hit rate 2.5% among 360,000; in the data active = max response below about -50%; inconclusive = no clear call, values can overlap the other calls; note: % is set by controls: 0 for no effect and ±100 for the full control effect
Target sequence (P35462 whole entry, looked up): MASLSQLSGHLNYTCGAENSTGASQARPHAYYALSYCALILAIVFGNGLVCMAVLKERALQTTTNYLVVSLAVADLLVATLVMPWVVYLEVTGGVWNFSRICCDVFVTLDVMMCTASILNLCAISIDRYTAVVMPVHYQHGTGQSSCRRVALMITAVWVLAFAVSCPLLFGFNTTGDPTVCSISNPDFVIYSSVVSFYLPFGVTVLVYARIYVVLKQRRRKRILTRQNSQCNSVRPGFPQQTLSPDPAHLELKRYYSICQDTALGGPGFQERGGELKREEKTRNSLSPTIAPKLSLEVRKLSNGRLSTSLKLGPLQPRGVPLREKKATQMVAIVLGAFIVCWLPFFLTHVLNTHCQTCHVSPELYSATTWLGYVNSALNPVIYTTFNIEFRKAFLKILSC
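Cells plated overnight at 1500 cells/well, then exposed to library compounds with dopamine controls for 90 minutes at 37 degrees C. DiscoveRx reagent added for 30–60 minutes at room temperature; luminescence read, quantitative HTS format.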
ATXN viability = viability counter-screen for ATXN expression inhibitors; hit rate 0.49% among 400,000; Potency, µM (doses to about 56.7 µM), hits mostly cytotoxic; S2 cells (HEK-293 line with an ATXN2-luciferase reporter) viability, CellTiter-Fluor protease fluorescence, 24 h; AID 651635; note: potency is the fitted concentration of half-maximal effect; nearly all actives have a fitted effect of over 40% in size
DRD3 agonist = agonists of human D3 dopamine receptor; hit rate 0.58% among 410,000; max activation, %; D3R DiscoveRx beta-arrestin cells, luminescence, 90 min; P35462; in the data active = max activation above about 30%; note: 0% is about no effect
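Cells at 1500/well, incubated overnight, then treated with pinned compounds (dopamine as control) for 90 min at 37 degrees C. DiscoveRx reagent added for 30 - 60 minutes at room temperature; luminescence read.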
Starred values were filed as active, the others as inactive; i = inactive; ? = inconclusive; nt = no result shown. Unless noted, calls come from the whole dose curve; as a rule, active = well fitted curve in the direction sought with a large enough effect; inconclusive = small, poorly fitted or top-dose-only effect, or another doubt; inactive = no such curve, though single readings can be large; an effect the other way counts as inactive or inconclusive.

SMILES	TGFb SMAD3 inh	ATXN2 expr inh	HepG2 viability	DRD3 antagonist	ATXN viability	DRD3 agonist
CCOC(=O)C1CCCN(C(=O)c2ccc3c(c2)N(Cc2ccccc2)C(=O)c2ccccc2S3=O)C1 (configuration not stated)	10µM*	7.7%	-1.4%	3.9	i	5.2
O=C(O)c1ccc(N/N=C/c2cn(Cc3ccccc3F)c3ccccc23)cc1	11.2µM*	103.8%	-20.6%	8.5	i	-6.9
Cc1cc(C)cc(NC(=O)CCN2C(=O)c3ccccc3Sc3ncccc32)c1	-11.1%	nt	-13.6%	nt	nt	3.3
Cc1cccn2c(=O)c(C=NCc3ccccc3)c(NCCO)nc12	-27.1%	-2.9%	-6.1%	-71.8*	i	-6.4
O=C(CCn1cnc2onc(-c3ccc(F)cc3)c2c1=O)N1CCN(c2cccc(Cl)c2)CC1	-2.4%	-17.4%	-21.3%	nt	?	-0.7
COc1ccc(/C(C)=N/Nc2nc(C)cc(-c3ccccc3)n2)cc1	-11.2%	?	-37.5%	9.3	i	48.2*
O=C(C1CCCCN1S(=O)(=O)c1ccccc1)N1CCN(Cc2ccccc2)CC1 (configuration not stated)	2.9%	-5.2%	-14.6%	?	i	-48.7
S=c1ncc2n[nH]nc2[nH]1	1.6%	nt	-50.6%	nt	nt	nt
O=C(CSc1c2c(nc3ccccc13)CCCC2)NCc1ccco1	-15.7%	3.3%	-14.4%	2.2	i	-1.2
Cc1cccc(C)c1C(=NCCCN(C)C)c1ccccc1	-22.6%	-0.9%	-8.8%	-78.3*	i	-8.0
Cc1ccc(NC(/C=C/N(C)C)=C/C(=O)C(F)(F)F)c(C)c1	20µM*	-28.3%	-3.3%	13.5	i	10.8
CC(C)(C)c1ccc(C(=O)NCCN2CCOCC2)cc1	0.4%	nt	0.6%	1.2	i	-3.6
Nc1c(C(=O)Nc2ccc(C(=O)O)cc2)sc2nc3c(cc12)CCCC3	-8.5%	81.8%	14.3%	nt	i	16.0
CCOc1ccccc1C(=O)Nc1ccc2nc3c(c(Nc4ccc(OC)c(OC)c4)c2c1)CCCC3	?	nt	10µM*	nt	nt	-2.4
O=C(CN1C(=O)CCc2cc(S(=O)(=O)N3CCOCC3)ccc21)NCc1ccccc1Cl	-22.6%	13.7%	-14.7%	nt	i	-4.4
COCCNc1nc(NC(C)C)nc2ccsc12	-15.6%	3.9%	-6.9%	18.5	i	4.5
C=CC[C@H](CC(=O)N(CCO)Cc1ccccc1)C(=O)N[C@@H](COC(=O)[C@@H](CC=C)Cc1ccc(F)cc1)Cc1c[nH]c2ccccc12	?	-22.9%	-49.0%	-3.5	28.2µM*	-20.6
Cc1ccc(OCC(=O)Nc2ccc3nc(SCC(=O)N4CCOCC4)sc3c2)cc1C	?	nt	-2.6%	nt	nt	14.0
CCCOc1ccc(-c2nonc2NC(=O)c2oc3ccc(Cl)cc3c2C)cc1OCCC	6.5%	10.6%	0.6%	nt	i	-6.7
COc1ccc(-c2noc(-c3ccccc3NC(=O)c3cc(OC)c(OC)c(OC)c3)n2)cc1	5.0%	nt	1.8%	nt	nt	0.6
CC(C)=CNNC(=O)c1ccc(O)cc1	-3.6%	nt	-4.2%	nt	nt	nt
CC(=O)N1CCN(c2ccc(OCc3nn(C)c(C)c3-c3cccc4c(CCCOc5cc(C)c(Cl)c(C)c5)c(C(=O)O)n(Cc5cccnc5)c34)cc2)CC1	nt	11.1%	nt	nt	nt	nt
CCN(CC)c1ccc(/C=C/c2ccccn2)cc1	121.0%	nt	0.8%	nt	nt	nt
CC(C)(C)c1ccc(C(=O)NCCCN2CCN(CCCNC(=O)c3ccc(C(C)(C)C)cc3)CC2)cc1	?	?	-105.3%	-0.2	28.2µM*	-5.2
COc1ccc(-c2cnnc(N/N=C/c3ccc(O)c(OC)c3)n2)cc1	-12.9%	3.4%	-41.8%	13.1	i	31.5*
SMILES	TGFb SMAD3 inh	ATXN2 expr inh	HepG2 viability	DRD3 antagonist	ATXN viability	DRD3 agonist
Cc1cccnc1C(NC(=O)C1CCN(CCOc2ccc(Cl)cc2Cl)CC1)c1ccc(Cl)cc1 (configuration not stated)	?	20µM*	-41.8%	35.7	25.1µM*	41.0*
COc1ccc(C(CNC(=O)c2cccc(Br)c2)N2CCCC2)cc1 (configuration not stated)	-7.3%	-19.7%	-17.4%	-86.8*	i	-5.1
CCOC(=O)c1c(-c2ccc(C)o2)csc1NC(=O)CN1CCN(CC)CC1	-11.6%	-38.0%	-30.4%	-105.7*	?	2.3
COc1ccccc1C(=O)Nc1nc2ccccc2[nH]1	-6.7%	0.316µM*	2.82µM*	3.5	i	-4.1
O=C(CSc1nnc(Cn2nnc3ccccc32)o1)N(Cc1ccc(F)cc1)c1ccccc1	11.2µM*	-32.0%	-22.1%	16.1	i	5.2
CN1CCN(CC(O)COc2ccccc2)CC1 (configuration not stated)	30.5%	7.1%	5.7%	6.2	i	-0.1
Cc1cc(C)nc(Nc2nc(C(N)Cc3ccc(C(F)(F)F)cc3)cs2)n1 (configuration not stated)	?	-20.6%	22.4µM*	9.0	?	-6.3
CC(C)c1ccc(C2NC(=O)NC3=C2CCc2ccccc23)cc1 (configuration not stated)	?	-18.1%	-45.1%	12.0	i	2.3
O=C(COc1ccc(F)cc1)Nc1nnc(S(=O)(=O)N2CCc3ccccc32)s1	12.6µM*	-4.6%	-29.3%	nt	i	2.2
CSc1ccc(CCNC(=O)C(C)n2nc(C)c3sc4ccccc4c3c2=O)cc1 (configuration not stated)	nt	nt	0.9%	nt	nt	-7.0
CCN(CC)CCn1c(-c2ccccc2)csc1=Nc1ccccc1	12.6µM*	?	-28.3%	nt	nt	-22.2
CCc1ccc(N=C2NC(=O)/C(=C/c3cc(Br)c(OCC(=O)O)c(OC)c3)S2)cc1	1.4%	2.0%	-11.4%	-2.2	i	3.4
O=C(c1cc2cc(F)ccc2[nH]1)N1CCN(Cc2ccc3c(c2)OCO3)CC1	-25.4%	-23.3%	-14.2%	-86.4*	i	-12.7
CC1CCN(CCOCCOc2ccc(Br)cc2Cl)CC1	3.1%	-21.7%	-19.5%	-75.5*	?	-57.3
COCCn1c(CNC(=O)c2cc([N+](=O)[O-])ccc2Cl)nc2cccnc21	?	nt	7.0%	nt	nt	4.0
CC(C)c1c(C(=O)N2CCN(CCO)CC2)cnn1-c1nccc(-c2cccs2)n1	nt	nt	nt	nt	i	nt

Compound activity deposited in PubChem by National Center for Advancing Translational Sciences (NCATS).
